The whole screen tested about 290,000 compounds, of which about 3,100 (1.1%) were called active. Only a selection was taken, and actives are over-represented in it overall. A number with no mark means an inactive call. Rule as the data show it: active = inhibition above about 16% (passing the limit was not always enough); inactive = the rest.
What follows are molecules tested against Neuropeptides B/W receptor type 1 (Homo sapiens) (UniProt P48145) (assay: GPR7 receptor antagonists, primary screen, cell-based, fluorescence, single concentration (AID 1861;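 also: cells stimulated with the agonist NPW; 0% = agonist with vehicle and 100% = vehicle without agonist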)). Details: GPR7-expressing cells, fluorescence antagonist assay; at 4.4 µM; active compounds read high.
Neuropeptides B/W receptor type 1 (Homo sapiens), sequence (P48145 whole entry, looked up): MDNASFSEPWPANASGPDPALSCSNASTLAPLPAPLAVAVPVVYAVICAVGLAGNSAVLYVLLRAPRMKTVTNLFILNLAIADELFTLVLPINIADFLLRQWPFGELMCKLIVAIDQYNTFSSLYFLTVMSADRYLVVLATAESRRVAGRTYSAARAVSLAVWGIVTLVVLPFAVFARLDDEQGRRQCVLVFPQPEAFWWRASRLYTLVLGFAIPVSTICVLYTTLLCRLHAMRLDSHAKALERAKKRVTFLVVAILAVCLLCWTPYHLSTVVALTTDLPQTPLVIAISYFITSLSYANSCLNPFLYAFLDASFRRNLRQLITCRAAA

Compared with `COc1ccccc1NC(=O)CSc1nc2sc3c(c2c(=O)n1-c1ccccc1)CCN(C)C3`, `CCOc1ccc(-n2c(SCC(=O)Nc3cc(C(=O)O)ccc3Cl)nc3ccccc3c2=O)cc1` is lower in inhibition: 4.04% for the first, 2.21% for the second.

First: Cc1ccc(C)c(SCc2nc3sc(C(=O)O)c(C)c3c(=O)[nH]2)c1
Second: Cc1ccccc1/C=C\c1nc(O)c([N+](=O)[O-])c(=O)[nH]1
The inhibition of the first is lower: -16.9% for the first, -0.51% for the second.

Compared with `COc1cccc(/C=C(/CC(=O)Nc2ccc(N3CCOCC3)cc2)c2nc3ccccc3s2)c1`, `COc1cccc(-n2c(SCC(=O)c3c[nH]c4ccccc34)nc3ccccc3c2=O)c1` is lower in inhibition: -6.54% for the first, -11.6% for the second.

First: Cc1ccc(C)c(C(=O)N2CCC(n3nccc3NC(=O)C3CC3)CC2)c1
Second: CCOC(=O)N1CCC(N2Cc3cccc(C(=O)Nc4c(C)cccc4CC)c3C2=O)CC1
The inhibition of the first is lower: -10.3% for the first, 8.95% for the second.

First: CCCCCCn1c(CN2CCCCC2)nc2c1c(=O)n(C)c(=O)n2C
Second: CCN1CCN(c2ccc(S(=O)(=O)N3CCCCC3)cc2NC(=O)Cc2c(Cl)cccc2Cl)CC1
The inhibition of the first is lower: 0.86% for the first, 1.74% for the second.

Going from `COc1ccccc1C(=O)N/C(=C/c1ccco1)C(=O)Nc1ccc(C(=O)O)cc1` to `O=C(CSCc1ccc([N+](=O)[O-])cc1)Nc1cccc(C(=O)Nc2ccccc2C(=O)O)c1`, the inhibition falls from 0.36% to -8.22%.

Compared with `CCCC(=O)Nc1ccc(Cl)c(NC(=O)c2ccc(Br)o2)c1`, `COc1ccc(NC(=O)CSCc2ccc([N+](=O)[O-])cc2)cc1OC` is higher in inhibition: -14% for the first, -12% for the second.

Going from `O=C(Nc1cccc(Cl)c1N1CCOCC1)c1cccnc1` to `COC(=O)c1ccc(N2CCOCC2)c(NC(=O)c2ccc3c(c2)OCCO3)c1`, the inhibition falls from -1.34% to -10.5%.

First: COc1ccc2cc(C(=O)NCC3CCCO3)[nH]c2c1 (stereo not drawn)
Second: CC(NS(=O)(=O)c1ccc(Br)cc1)C(=O)NCC1CCCO1 (stereo not drawn)
The inhibition of the first is higher: -1.93% for the first, -6% for the second.

Compared with `CN(C)CCOCCOc1ccc(Cl)c2ccccc12`, `Clc1cccc(Cl)c1OCCOCCNCc1ccccc1` is lower in inhibition: 14.1% for the first, -2.47% for the second.

First: COc1ccc(NS(=O)(=O)c2ccc(O)c(C(=O)OCC(=O)NC3CCCCC3)c2)cc1
Second: COc1ccc(C(=O)NC2CCN(C(=O)Nc3ccc(F)cc3)CC2)cc1
The inhibition of the first is lower: -13.8% for the first, -10.4% for the second.

First: NC(=O)COc1ccccc1C(=O)NC12CC3CC(CC(C3)C1)C2
Second: O=C(CCc1ccccc1)Nc1ccc(NC(=O)C2CCCCC2)nc1
The inhibition of the first is lower: -4.36% for the first, 14% for the second.

Going from `O=C(Cc1nn[nH]n1)NCCC1=CCCCC1` to `Cc1ccccc1CN1CCNC(=O)C1CC(=O)NCCC1=CCCCC1` (stereo not drawn), the inhibition rises from -14.2% to -1.59%.

Compared with `CCN(CC)Cc1c(C(=O)N/N=C/c2cccc(OCc3ccc(F)cc3)c2)nnn1-c1nonc1N`, `Cc1c(C(=O)O)nnn1-c1nonc1N` is lower in inhibition: 6.35% for the first, -7.01% for the second.

Compared with `O=C(CSc1nnnn1C1CCCC1)N1CCCCC1`, `O=C(C1CC(=O)N(c2ccc(Br)cc2)C1)N1CCCC1` (stereo not drawn) is lower in inhibition: 0.56% for the first, -7.92% for the second.

Compared with `CCOC(=O)C1(Cc2ccccc2C(F)(F)F)CCN(C(=O)c2cc(C)n(C)n2)CC1`, `CCOC(=O)C1(CCOC)CCN(Cc2cc3ccccc3s2)CC1` is higher in inhibition: -2.9% for the first, -2.08% for the second.

Going from `O=C(CSc1ccc(-c2ccc(Br)cc2)nn1)NCC1CCCO1` (stereo not drawn) to `O=C(NCC(=O)N(c1ccccc1)C(C(=O)NCC1CCCO1)c1ccccc1)c1cccs1` (stereo not drawn), the inhibition falls from -0.63% to -0.97%.

Going from `CCc1ccc(OCC(O)CN2CCN(CCO)CC2)cc1` (stereo not drawn) to `O=C1CCN(Cc2ccc([N+](=O)[O-])cc2)CCN1[C@H](CO)Cc1ccccc1`, the inhibition rises from -19.8% to 0.55%.

Compared with `O=S1(=O)CCO[C@H]2Cc3ccccc3[C@H]2N1Cc1ccccc1`, `Nc1nc(NCc2ccccc2)n(-c2ccccc2)n1` is higher in inhibition: -8.66% for the first, -7.72% for the second.

First: COc1ccccc1C(=O)N1C(CC(=O)Nc2ccccc2C)C(=O)NC2CCCCC21 (stereo not drawn)
Second: COc1ccc(C(=O)NC(=S)N2CCCCC2c2cccnc2)cc1OC (stereo not drawn)
The inhibition of the first is lower: -5.63% for the first, -2.66% for the second.

Going from `Cc1cc(-c2n[nH]c(=S)n2/N=C/C(Br)=C/c2ccccc2)n[nH]1` to `COc1ccc(/C=C(\C#N)c2c[nH]c3ccccc23)cc1`, the inhibition rises from 4.93% to 17.2%.

Compared with `CN1CCN(c2ccc(S(=O)(=O)N3CCCCC3)cc2NC(=O)Cc2ccccc2F)CC1`, `Cc1ccc(S(=O)(=O)N2CCC(C)CC2)cc1C(=O)NCc1ccccn1` is lower in inhibition: 1.52% for the first, -11.1% for the second.

Going from `CCCC(C)c1nnc(NC(=O)C2CC(=O)N(c3ccc(OCC)cc3)C2)s1` (stereo not drawn) to `CCOc1ccc(N=C2SC(C(=O)O)CC(=O)N2C)cc1` (stereo not drawn), the inhibition falls from 0.56% to -6.69%.

Going from `COc1ccc(N(CC(=O)Nc2cc(OC)ccc2OC)S(=O)(=O)c2c(C)noc2C)cc1` to `Cc1ccc(S(=O)(=O)CC(=O)Nc2c(C)n(C)n(-c3ccccc3)c2=O)cc1`, the inhibition rises from -4.71% to 1.37%.

First: O=C(CN1C(=O)NC2(CCCC2)C1=O)Nc1ccc(F)c(F)c1F
Second: CC1(c2ccc(Cl)cc2)NC(=O)N(CC(=O)c2ccc3c(c2)OCO3)C1=O (stereo not drawn)
The inhibition of the first is higher: 11.1% for the first, -6.7% for the second.

Compared with `O/N=C(\C[n+]1ccccc1)c1ccc(Br)cc1`, `O=C(NCCc1c[nH]c2ccccc12)C1CCN(Cc2ccc(Br)cc2)CC1` is higher in inhibition: 5.69% for the first, 6.85% for the second.

First: O=C(COc1ccc(Cl)cc1)N1CCN(c2cccc(C(F)(F)F)c2)CC1
Second: O=C(COc1ccc(S(=O)(=O)NCc2ccccc2)cc1)N1CCOCC1
The inhibition of the first is lower: -8.3% for the first, 4.86% for the second.

Compared with `COc1ccccc1/C=N\Nc1cc(C)nc(-n2nc(C)cc2C)n1`, `Cc1cc(N/N=C\c2ccc(Br)cc2)nc(-n2nc(C)cc2C)n1` is higher in inhibition: -14.4% for the first, -2.3% for the second.

First: CCc1ccc(N(C(=O)c2csnn2)C(C(=O)NC2CCCCC2)c2cccnc2)cc1 (stereo not drawn)
Second: O=C(NC1CCCC1)C(c1ccco1)N(C(=O)c1csnn1)c1ccccc1 (stereo not drawn)
The inhibition of the first is higher: 16.5% for the first, -7.05% for the second.

Compared with `CN(C)CCNc1ccc(-c2n[nH]c(=O)c3ccccc23)cc1[N+](=O)[O-]`, `CCc1ccccc1NC(=O)c1ccc2snnc2c1` is higher in inhibition: -19.5% for the first, 4.67% for the second.

Compared with `O=C(Nc1cccc(Br)c1)c1ccc2snnc2c1`, `CC1CC(=O)N(CC(=O)Nc2cccc(Cl)c2)c2ccccc2S1(=O)=O` (stereo not drawn) is lower in inhibition: 6.67% for the first, 0.41% for the second.

First: COCC(=O)N1CCCC(C(=O)c2ccc(C(F)(F)F)cc2)C1 (stereo not drawn)
Second: CCOC(=O)C1CN(S(=O)(=O)c2ccc(F)cc2)C1
The inhibition of the first is lower: -16.7% for the first, -9.92% for the second.

Going from `CC(=O)Nc1ccc(NC(=O)CSc2nnnn2-c2ccccc2F)cc1` to `CN(CC(=O)NCCc1ccccn1)S(=O)(=O)c1ccc(Cl)cc1`, the inhibition rises from -7.45% to -4.58%.

Compared with `O=C(CN1CCc2cc3c(cc2C1)OCCCO3)Nc1ccccc1`, `Cc1cc(C)cc(OCC(=O)NC(C)c2ccccc2)c1` (stereo not drawn) is higher in inhibition: -5.17% for the first, -3.54% for the second.

First: CC1(C)C(C=C(Cl)Cl)C1C(=O)NC(O)C(=O)c1ccccc1 (stereo not drawn)
Second: O=C(NCCc1ccccc1)C1CC1
The inhibition of the first is higher: -5.98% for the first, -22.6% for the second.

Compared with `O=C(CN(C(=O)CNC(=O)c1cccs1)c1cccc(F)c1)NC1CCCCC1`, `CN(c1ccc(C(=O)NCCC2=CCCCC2)cc1)S(C)(=O)=O` is higher in inhibition: 7.46% for the first, 10.7% for the second.

With `Cc1ccc(OCC(=O)NC(C)c2ccccc2)cc1C` (stereo not drawn) the inhibition was 5.96%.

`Cc1ccc(-c2nc(SCC(=O)Nc3ccccc3OC(F)F)c3c(C)c(C(=O)O)sc3n2)cc1` was tested, and the inhibition was 29.8% (active).
For `CCCCCCCCn1c2c(c(=N)c3c1CCC3)CCCC2`, the inhibition was 57.5% (active).
With `CCN1CCN(c2c(Cl)cccc2NC(=O)c2ccc(Br)o2)CC1` the inhibition was 23.7% (active).
`CCN(CC)CCOCCOc1ccc(Cl)c2ccccc12` was tested, and the inhibition was 27.1% (active).
With `CN1CCNC(=O)C1CC(=O)NCCC1=CCCCC1` (stereo not drawn) the inhibition was 18.4% (active).
In the case of `CCN(CC)Cc1c(C(=O)OC)nnn1-c1nonc1N`, the inhibition is reported as 36.6% (active).
In the case of `OC(CNCC1CCCO1)Cn1c2ccc(Br)cc2c2cc(Br)ccc21` (stereo not drawn), the inhibition is reported as 25.7% (active).
`COc1ccc(CC(=O)Nc2cc(S(=O)(=O)N3CCCCC3)ccc2N2CCN(C)CC2)cc1` was tested, and the inhibition was 19.6% (active).
In the case of `COc1ccc(C(C(O)C(=O)c2c[nH]c3ccccc23)N2CCN(c3ccccc3)CC2)cc1` (stereo not drawn), the inhibition is reported as 25.7% (active).
With `Cc1ccc(NC(=O)CN2C(=O)NC(C)(c3ccc(Cl)cc3)C2=O)c(Br)c1` (stereo not drawn) the inhibition was 22.3% (active).
`O=C(COc1ccc(S(=O)(=O)Nc2cccc(C(F)(F)F)c2)cc1)N1CCOCC1` was tested, and the inhibition was 26.6% (active).
`COc1ccc(Nc2cc(C)nc(-n3nc(C)cc3C)n2)cc1` was tested, and the inhibition was 20.7% (active).
In the case of `CCc1ccc(N(C(=O)c2csnn2)C(C(=O)NC2CCCCC2)c2ccncc2)cc1` (stereo not drawn), the inhibition is reported as 22.7% (active).
`O=C(Nc1ccc2ccccc2c1)Nc1ccc2snnc2c1` was tested, and the inhibition was 31.3% (active).
`COc1ccc(N=C2SC(C(=O)Nc3ccc(F)cc3)CC(=O)N2C)cc1` (stereo not drawn) was tested, and the inhibition was 26.4% (active).
With `O=C(CSCc1ccc([N+](=O)[O-])cc1)NCCSCc1ccccc1` the inhibition was 44.7% (active).
`Cc1c(CCO)c(=O)n(-c2ccccc2)n1S(=O)(=O)c1ccc(F)cc1` was tested, and the inhibition was 33% (active).
In the case of `O=C(CCc1ccccc1)Nc1ccc(NC(=O)C2CC2)nc1`, the inhibition is reported as 34% (active).
`CC(=O)Nc1ccc(S(=O)(=O)N(C)CC(=O)NCCC2=CCCCC2)cc1` was tested, and the inhibition was 26.4% (active).
In the case of `COc1cc(OC)cc(C(=O)N[C@H](C(=O)OCC(=O)NC(C)c2ccccc2)C(C)C)c1` (stereo partly drawn), the inhibition is reported as 34.5% (active).
